From PubChem
Compounds with a hit are over-represented: about 15% of the library has one in this group of screens.
HCV inh – blocks hepatitis C virus; Potency, µM (series often up to 41.8 µM), without a hit: at the highest dose activity change, negative = inhibition, most hits filed as inhibitors; AID 651820; Huh7.5.1 HCVcc-Cre infection, luciferase reporter, 44 h; 3.4% of 340,000 active; further: potency means the concentration at half of the fitted maximal effect; on the % scale 0 is the no-effect control and ±100 the full control effect
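Reporter virus HCVcc-Cre (~0.5 moi) infects cells exposed to compound; seeding density 1,000 cells/well with 4 h settling beforehand. Luminescence, 15 sec read, taken 44 h post-infection following a 15 min RT substrate incubation.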
Sm TGR block – inhibitors of Schistosoma mansoni thioredoxin glutathione reductase | purified TGR, DTNB reduction, TNB absorbance 405 nm | 3% of 360,000 active | Potency, µM (titrated, usually from 114 µM), for the others: top-dose activity change, negative = inhibition, hits mostly inhibitors | Q962Y6; further: potency means the concentration at half of the fitted maximal effect; on the % scale 0 is the no-effect control and ±100 the full control effect; nearly all actives have a fitted effect of over 60% in size
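First, TGR (20 nM dispensed) and NADPH were mixed with compound. Second, a 15 min room-temperature incubation followed. Third, further NADPH and then DTNB were added to start the reaction. Finally, TNB absorbance was monitored kinetically.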
HCMV inh – blocks human cytomegalovirus replication; HFF cells, HCMV-luciferase reporter, 72 h; hits give low values; activity change, negative = inhibition, % at 57.5 µM; 4.5% of 410,000 active; AID 1259415; in the data active means activity change below about -60%; inconclusive means no clear call, values can overlap the other calls; inactive means above about -39%; further: on the % scale 0 is the no-effect control and ±100 the full control effect
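Two-dose cell screen: HFF monolayers treated with compounds and infected with luciferase-expressing HCMV at 1 PFU/cell, 72 h at 37C, then lysed for luciferase measurement.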
Pf growth 48h – P. falciparum growth inhibition at 48 hours (one generation). P. falciparum luciferase growth in erythrocytes, 48 h. Potency, µM (series often up to 28.7 µM), without a hit: at the top dose activity change, negative = inhibition, actives largely listed as inhibitors. 5.9% of 310,000 active; further: potency means the concentration at half of the fitted maximal effect; on the % scale 0 is the no-effect control and ±100 the full control effect
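A one-generation exposure of luciferase-tagged malaria parasites in RPMI 1640/Albumax erythrocyte culture, 37 C and 5% CO2. Inhibition is inferred from decreased luminescence after adding detection reagent.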
SARS PLpro yeast – inhibitors of SARS-CoV papain-like protease in yeast | S. cerevisiae expressing SARS-CoV PLpro, growth rescue | Potency, µM (highest dose often 32.9 µM), for the others: top-dose activity, positive = growth rescue, usual class: activators | 0.19% of 330,000 active; calls by dose curve; further: potency means the concentration at half of the fitted maximal effect; 0% is about no effect; nearly all actives have a fitted effect of over 55% in size
Pf growth 96h – P. falciparum growth inhibition at 96 hour, primary screen for plastid delayed-death inhibitors. P. falciparum luciferase reporter growth, 96 h. Potency, µM (top dose mostly 28.7 µM), inactives show top-dose activity change, negative = inhibition, hits mostly inhibitors. 6.9% of 320,000 active; further: potency means the concentration at half of the fitted maximal effect; on the % scale 0 is the no-effect control and ±100 the full control effect
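P. falciparum expressing integrated firefly luciferase, in erythrocytes at 2% hematocrit, 0.05% parasitemia, incubated with compounds 96 h at 37 C, 5% CO2. Growth inhibition read as loss of luminescence; two-generation exposure targets delayed-death apicoplast inhibitors.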
* marks the source's active call; other numbers are inactive results; [ ] = dose if it differs, or a comment. Unless noted, the call rests on the fitted dose curve; in most records, active means well fitted curve in the direction sought with a large enough effect; inconclusive means small, poorly fitted or top-dose-only effect, or another doubt; inactive means no such curve, though single readings can be large; an effect the other way counts as inactive or inconclusive.

How did COc1ccc2c(c1)CC=C1C2CCC2(C)C(=O)C(=NO)CC12 (centres undefined) do in these assays?
HCV inh: -15.1%; HCMV inh: 68.0

Results for COc1ccccc1C1CC(c2ccccc2)=NN1C(=O)c1ccccc1 (centres undefined) ?
HCV inh: -19.8%; Sm TGR block: 13.0%; HCMV inh: 61.2; Pf growth 48h: 0.37µM*; SARS PLpro yeast: -4.5%; Pf growth 96h: 1.1%

Results for Cc1ccc(C)c(CSC2=NCCN2S(=O)(=O)c2ccccc2)c1 ?
HCV inh: inconclusive; Sm TGR block: 12.3%; HCMV inh: -38.0; Pf growth 48h: inconclusive; SARS PLpro yeast: 0.6%; Pf growth 96h: inconclusive

What do the screens show for `COc1ccc(C(=O)Nc2ccc(N3CCN(c4ccccc4)CC3)c(C(=O)O)c2)cc1`?
Sm TGR block: -1.2%; HCMV inh: 42.0

Results for CCN(CC)c1ccc(C(=O)N/N=C(\C)c2ccc(O)cc2)cc1 ?
HCV inh: -26.7%; Sm TGR block: 5.2%; HCMV inh: 2.4; Pf growth 48h: inconclusive; SARS PLpro yeast: 8.6%; Pf growth 96h: 10.4µM*

How did COc1cc(C2c3cc4c(cc3OC(N3CCOCC3)C2C)OCO4)cc(OC)c1OC(C)=O (centres undefined) do in these assays?
HCV inh: -11.5%; HCMV inh: 9.1

How did CC(COc1cccc2ccccc12)CN1CCN(C)CC1 (centres undefined) do in these assays?
HCV inh: 5.01µM*; Sm TGR block: 25.1µM*; HCMV inh: 5.3; Pf growth 48h: inconclusive; SARS PLpro yeast: 0.1%; Pf growth 96h: inconclusive

Results for c1ccc(NC2=NCCN2CCCC2CCCCC2)cc1 ?
HCV inh: inconclusive; Sm TGR block: -11.2%; HCMV inh: -22.3; Pf growth 48h: inconclusive; SARS PLpro yeast: -2.6%; Pf growth 96h: inconclusive

Results for O=C(N/N=C/c1ccccn1)c1cc([N+](=O)[O-])cc([N+](=O)[O-])c1 ?
HCV inh: 1.9%; Sm TGR block: -2.8%; HCMV inh: 67.0; Pf growth 48h: inconclusive; SARS PLpro yeast: 2.9%; Pf growth 96h: 23.4%

What do the screens show for `O=C(NCC(c1ccco1)N1CCN(c2ccccc2F)CC1)c1ccc2c(c1)OCO2` (centres undefined)?
HCV inh: inconclusive; Sm TGR block: -2.0%; HCMV inh: -14.2; Pf growth 48h: -2.5%; SARS PLpro yeast: -1.1%; Pf growth 96h: inconclusive

How did CCOc1ccc2nc(NC(=O)CSc3nnnn3C3CCCCC3)sc2c1 do in these assays?
HCV inh: -2.2%; Sm TGR block: -35.5%; HCMV inh: -1.4; Pf growth 48h: 39.0%; SARS PLpro yeast: -4.6%; Pf growth 96h: 4.15µM*

What do the screens show for `COc1ccc(S(=O)(=O)N(Cc2ccco2)Cc2cc3ccccc3[nH]c2=O)cc1`?
HCV inh: 14.1µM*; Sm TGR block: inconclusive; HCMV inh: -24.3; Pf growth 48h: 2.2%; SARS PLpro yeast: -2.3%; Pf growth 96h: inconclusive

Results for CCOC(=O)NC1(NCC(C)C)Oc2ccccc2O1 ?
HCV inh: inconclusive; Sm TGR block: 22.4µM*; HCMV inh: -5.4; SARS PLpro yeast: -6.4%; Pf growth 96h: -16.6%

How did CCc1ccc(-c2cc(C)no2)cc1S(=O)(=O)NCCc1ccc(OC)c(OC)c1 do in these assays?
HCV inh: -29.7%; Sm TGR block: 4.3%; HCMV inh: 0.0; Pf growth 48h: 0.0%; SARS PLpro yeast: 0.2%; Pf growth 96h: 11.7µM*

How did Cc1cc(C)c2c(CCl)cc(=O)oc2c1 do in these assays?
HCV inh: 4.4%; Sm TGR block: 10µM*; HCMV inh: -95.2*; Pf growth 48h: 4.6%; SARS PLpro yeast: -3.0%; Pf growth 96h: -0.5%

How did Cc1[nH]c2ccc(C(=O)Nc3ccncc3)cc2c1C do in these assays?
HCV inh: 11.2µM*; Sm TGR block: 0.0%; HCMV inh: -62.9*; Pf growth 48h: inconclusive; SARS PLpro yeast: -1.6%; Pf growth 96h: 11.7µM*

What do the screens show for `Cc1ccc(S(=O)(=O)N(c2cccc(C(F)(F)F)c2)C2C=CS(=O)(=O)C2)cc1` (centres undefined)?
HCV inh: 10µM*; Sm TGR block: -1.4%[11.4 µM]; HCMV inh: -36.8; SARS PLpro yeast: 4.9%; Pf growth 96h: 16.5µM*

Results for Cc1ccc(S(=O)(=O)NC(=S)NC2CCCCC2)cc1 ?
HCV inh: 31.2%; Sm TGR block: 31.6µM*; HCMV inh: 29.2; Pf growth 48h: -25.4%; SARS PLpro yeast: -1.9%; Pf growth 96h: 0.4%

Results for CN1CCc2c(sc(NC(=O)c3ccc(S(=O)(=O)N4CCCCCC4)cc3)c2C(N)=O)C1 ?
HCV inh: inconclusive; Sm TGR block: -21.9%; Pf growth 48h: inconclusive; SARS PLpro yeast: 0.1%; Pf growth 96h: inconclusive
